# Numbering of substitutions follows the chain as printed.
# Legend:
# Test in all cases: PBM; 200 nM protein, PBS
# Conditions in all cases: dsDNA, one strand shown
# [1] = target: T1, NKX2-4 (Homo sapiens, UniProt Q9H2Z4 175-261, P217L)
# T1 sequence: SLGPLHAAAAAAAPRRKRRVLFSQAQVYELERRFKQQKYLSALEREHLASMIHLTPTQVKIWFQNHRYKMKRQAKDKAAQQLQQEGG
# [2] = target: T2, NKX2-4 (Homo sapiens, UniProt Q9H2Z4 175-261, T231S)
# T2 sequence: T1 sequence with L43P, T57S
# [3] = target: T3, NKX2-4 (Homo sapiens, UniProt Q9H2Z4 175-261)
# T3 sequence: T1 sequence with L43P
# [4] = target: T4, NKX2-4 (Homo sapiens, UniProt Q9H2Z4 175-261, R246Q)
# T4 sequence: T1 sequence with L43P, R72Q
# [5] = target: HOXA2 (Homo sapiens, UniProt O43364 129-215, R185T)
# [6] = target: HOXA2 (Homo sapiens, UniProt O43364 129-215, R185K)
# [7] = target: VAX1 (Homo sapiens, UniProt Q5SQQ9 86-172)
# [8] = target: VAX1 (Homo sapiens, UniProt Q5SQQ9 86-172, T142I)
# [9] = target: HOXA2 (Homo sapiens, UniProt O43364 129-215, Y150S)
# [10] = target: HOXA2 (Homo sapiens, UniProt O43364 129-215)
# [11] = target: VAX1 (Homo sapiens, UniProt Q5SQQ9 86-172, K157R)
# [12] = target: T5, NKX2-6 (Homo sapiens, UniProt A6NCS4 118-204, R150C)
# T5 sequence: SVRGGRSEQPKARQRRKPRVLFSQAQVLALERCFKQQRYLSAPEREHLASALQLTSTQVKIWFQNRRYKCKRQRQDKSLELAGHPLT
# [13] = target: T6, NKX2-6 (Homo sapiens, UniProt A6NCS4 118-204)
# T6 sequence: T5 sequence with C33R
# [14] = target: T7, NKX2-6 (Homo sapiens, UniProt A6NCS4 118-204, F151L)
# T7 sequence: T5 sequence with C33R, F34L
# [15] = target: HOXC10 (Homo sapiens, UniProt Q9NYD6 254-340)
# [16] = target: HOXC10 (Homo sapiens, UniProt Q9NYD6 254-340, K271E)
# [17] = target: HOXB6 (Homo sapiens, UniProt P17509 132-218, K202E)
# [18] = target: HOXB6 (Homo sapiens, UniProt P17509 132-218)
# HOXB6 (Homo sapiens, UniProt P17509 132-218), sequence (P17509 132-218): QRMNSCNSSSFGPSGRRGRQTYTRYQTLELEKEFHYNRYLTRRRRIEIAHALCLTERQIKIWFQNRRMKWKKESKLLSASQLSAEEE
# HOXC10 (Homo sapiens, UniProt Q9NYD6 254-340, K271E), sequence (Q9NYD6 254-340 K271E): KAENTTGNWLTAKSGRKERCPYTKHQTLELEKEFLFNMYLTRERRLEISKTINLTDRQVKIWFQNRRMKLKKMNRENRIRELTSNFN
# VAX1 (Homo sapiens, UniProt Q5SQQ9 86-172, T142I), sequence (Q5SQQ9 86-172 T142I): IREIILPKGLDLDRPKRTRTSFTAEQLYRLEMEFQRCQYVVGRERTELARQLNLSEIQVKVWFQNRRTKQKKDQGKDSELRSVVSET
# HOXA2 (Homo sapiens, UniProt O43364 129-215, R185K), sequence (O43364 129-215 R185K): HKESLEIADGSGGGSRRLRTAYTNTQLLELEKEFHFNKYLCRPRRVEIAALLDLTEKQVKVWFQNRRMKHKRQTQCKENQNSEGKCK
# HOXA2 (Homo sapiens, UniProt O43364 129-215, R185T), sequence (O43364 129-215 R185T): as the sequence (O43364 129-215 R185K) above, with K57T counted along it
# HOXC10 (Homo sapiens, UniProt Q9NYD6 254-340), sequence (Q9NYD6 254-340): as the sequence (Q9NYD6 254-340 K271E) above, with E18K counted along it
# HOXA2 (Homo sapiens, UniProt O43364 129-215), sequence (O43364 129-215): as the sequence (O43364 129-215 R185K) above, with K57R counted along it
# VAX1 (Homo sapiens, UniProt Q5SQQ9 86-172, K157R), sequence (Q5SQQ9 86-172 K157R): as the sequence (Q5SQQ9 86-172 T142I) above, with I57T, K72R counted along it
# HOXB6 (Homo sapiens, UniProt P17509 132-218, K202E), sequence (P17509 132-218 K202E): as the sequence (P17509 132-218) above, with K71E counted along it
# HOXA2 (Homo sapiens, UniProt O43364 129-215, Y150S), sequence (O43364 129-215 Y150S): as the sequence (O43364 129-215 R185K) above, with Y22S, K57R counted along it
# VAX1 (Homo sapiens, UniProt Q5SQQ9 86-172), sequence (Q5SQQ9 86-172): as the sequence (Q5SQQ9 86-172 T142I) above, with I57T counted along it
sequence,measurement,setting,value
ACGTACTC,binding signal,[1],"11.8 upbm affinity estimate (log intensity, higher = more binding, comparable within an allelic series)"
same,binding signal,[2],"12 upbm affinity estimate (log intensity, higher = more binding, comparable within an allelic series)"
same,binding signal,[3],"11.7 upbm affinity estimate (log intensity, higher = more binding, comparable within an allelic series)"
same,binding signal,[4],"11.9 upbm affinity estimate (log intensity, higher = more binding, comparable within an allelic series)"
CCGCCACG,binding signal,[1],"9.92 upbm affinity estimate (log intensity, higher = more binding, comparable within an allelic series)"
same,binding signal,[2],"9.9 upbm affinity estimate (log intensity, higher = more binding, comparable within an allelic series)"
same,binding signal,[3],"9.94 upbm affinity estimate (log intensity, higher = more binding, comparable within an allelic series)"
same,binding signal,[4],"9.94 upbm affinity estimate (log intensity, higher = more binding, comparable within an allelic series)"
ACTTATCC,binding signal,[1],"11.9 upbm affinity estimate (log intensity, higher = more binding, comparable within an allelic series)"
same,binding signal,[2],"12.1 upbm affinity estimate (log intensity, higher = more binding, comparable within an allelic series)"
same,binding signal,[3],"11.7 upbm affinity estimate (log intensity, higher = more binding, comparable within an allelic series)"
same,binding signal,[4],"12.1 upbm affinity estimate (log intensity, higher = more binding, comparable within an allelic series)"
GCCACGCC,binding signal,[1],"9.91 upbm affinity estimate (log intensity, higher = more binding, comparable within an allelic series)"
same,binding signal,[2],"9.93 upbm affinity estimate (log intensity, higher = more binding, comparable within an allelic series)"
same,binding signal,[3],"9.88 upbm affinity estimate (log intensity, higher = more binding, comparable within an allelic series)"
same,binding signal,[5],"7.26 upbm affinity estimate (log intensity, higher = more binding, comparable within an allelic series)"
same,binding signal,[6],"10.2 upbm affinity estimate (log intensity, higher = more binding, comparable within an allelic series)"
same,binding signal,[4],"9.85 upbm affinity estimate (log intensity, higher = more binding, comparable within an allelic series)"
same,binding signal,[7],"7.13 upbm affinity estimate (log intensity, higher = more binding, comparable within an allelic series)"
same,binding signal,[8],"7.33 upbm affinity estimate (log intensity, higher = more binding, comparable within an allelic series)"
same,binding signal,[9],"10.4 upbm affinity estimate (log intensity, higher = more binding, comparable within an allelic series)"
same,binding signal,[10],"7.17 upbm affinity estimate (log intensity, higher = more binding, comparable within an allelic series)"
same,binding signal,[11],"7.18 upbm affinity estimate (log intensity, higher = more binding, comparable within an allelic series)"
CCCTCATA,binding signal,[1],"11.6 upbm affinity estimate (log intensity, higher = more binding, comparable within an allelic series)"
same,binding signal,[2],"11.8 upbm affinity estimate (log intensity, higher = more binding, comparable within an allelic series)"
same,binding signal,[3],"11.5 upbm affinity estimate (log intensity, higher = more binding, comparable within an allelic series)"
ACTCAAGT,binding signal,[1],"12.4 upbm affinity estimate (log intensity, higher = more binding, comparable within an allelic series)"
same,binding signal,[2],"12.9 upbm affinity estimate (log intensity, higher = more binding, comparable within an allelic series)"
same,binding signal,[3],"12.3 upbm affinity estimate (log intensity, higher = more binding, comparable within an allelic series)"
same,binding signal,[12],"11.4 upbm affinity estimate (log intensity, higher = more binding, comparable within an allelic series)"
same,binding signal,[4],"12.9 upbm affinity estimate (log intensity, higher = more binding, comparable within an allelic series)"
GCAAGTGC,binding signal,[1],"11.9 upbm affinity estimate (log intensity, higher = more binding, comparable within an allelic series)"
same,binding signal,[2],"12.1 upbm affinity estimate (log intensity, higher = more binding, comparable within an allelic series)"
same,binding signal,[3],"11.7 upbm affinity estimate (log intensity, higher = more binding, comparable within an allelic series)"
same,binding signal,[4],"12.2 upbm affinity estimate (log intensity, higher = more binding, comparable within an allelic series)"
AGAAGCCG,binding signal,[1],"9.64 upbm affinity estimate (log intensity, higher = more binding, comparable within an allelic series)"
same,binding signal,[2],"9.7 upbm affinity estimate (log intensity, higher = more binding, comparable within an allelic series)"
same,binding signal,[3],"9.69 upbm affinity estimate (log intensity, higher = more binding, comparable within an allelic series)"
same,binding signal,[13],"9.29 upbm affinity estimate (log intensity, higher = more binding, comparable within an allelic series)"
same,binding signal,[4],"9.62 upbm affinity estimate (log intensity, higher = more binding, comparable within an allelic series)"
same,binding signal,[14],"9.27 upbm affinity estimate (log intensity, higher = more binding, comparable within an allelic series)"
CGTCGGGC,binding signal,[1],"9.35 upbm affinity estimate (log intensity, higher = more binding, comparable within an allelic series)"
same,binding signal,[2],"9.21 upbm affinity estimate (log intensity, higher = more binding, comparable within an allelic series)"
same,binding signal,[15],"10 upbm affinity estimate (log intensity, higher = more binding, comparable within an allelic series)"
same,binding signal,[3],"9.36 upbm affinity estimate (log intensity, higher = more binding, comparable within an allelic series)"
same,binding signal,[16],"10.1 upbm affinity estimate (log intensity, higher = more binding, comparable within an allelic series)"
same,binding signal,[4],"9.37 upbm affinity estimate (log intensity, higher = more binding, comparable within an allelic series)"
ATGTGCGC,binding signal,[1],"9.81 upbm affinity estimate (log intensity, higher = more binding, comparable within an allelic series)"
same,binding signal,[2],"9.85 upbm affinity estimate (log intensity, higher = more binding, comparable within an allelic series)"
same,binding signal,[3],"9.82 upbm affinity estimate (log intensity, higher = more binding, comparable within an allelic series)"
same,binding signal,[4],"9.8 upbm affinity estimate (log intensity, higher = more binding, comparable within an allelic series)"
AAAGTACT,binding signal,[1],"12.4 upbm affinity estimate (log intensity, higher = more binding, comparable within an allelic series)"
same,binding signal,[2],"12.8 upbm affinity estimate (log intensity, higher = more binding, comparable within an allelic series)"
same,binding signal,[3],"12.3 upbm affinity estimate (log intensity, higher = more binding, comparable within an allelic series)"
same,binding signal,[4],"12.8 upbm affinity estimate (log intensity, higher = more binding, comparable within an allelic series)"
CCAGGCTC,binding signal,[1],"9.76 upbm affinity estimate (log intensity, higher = more binding, comparable within an allelic series)"
same,binding signal,[2],"9.75 upbm affinity estimate (log intensity, higher = more binding, comparable within an allelic series)"
same,binding signal,[3],"9.7 upbm affinity estimate (log intensity, higher = more binding, comparable within an allelic series)"
same,binding signal,[17],"9.08 upbm affinity estimate (log intensity, higher = more binding, comparable within an allelic series)"
same,binding signal,[4],"9.86 upbm affinity estimate (log intensity, higher = more binding, comparable within an allelic series)"
same,binding signal,[18],"9.18 upbm affinity estimate (log intensity, higher = more binding, comparable within an allelic series)"
ACCTGGGC,binding signal,[1],"9.66 upbm affinity estimate (log intensity, higher = more binding, comparable within an allelic series)"
same,binding signal,[2],"9.68 upbm affinity estimate (log intensity, higher = more binding, comparable within an allelic series)"
same,binding signal,[3],"9.7 upbm affinity estimate (log intensity, higher = more binding, comparable within an allelic series)"
same,binding signal,[4],"9.78 upbm affinity estimate (log intensity, higher = more binding, comparable within an allelic series)"
ACCAACGG,binding signal,[1],"9.32 upbm affinity estimate (log intensity, higher = more binding, comparable within an allelic series)"
same,binding signal,[2],"9.25 upbm affinity estimate (log intensity, higher = more binding, comparable within an allelic series)"
same,binding signal,[3],"9.28 upbm affinity estimate (log intensity, higher = more binding, comparable within an allelic series)"
same,binding signal,[4],"9.29 upbm affinity estimate (log intensity, higher = more binding, comparable within an allelic series)"

# Reference: publication PMC11006913
